In the library only some 22% were active in any assay of this set; here they are far more common.
LmPK inh = LmPK (Leishmania mexicana) enzyme inhibition | AID 1721 | purified LmPK, Kinase-Glo ATP luminescence, 1 h | Potency, µM (series often up to 57.5 µM), usual class: inhibitors | 0.37% of 290,000 active
Target sequence (Q27686 whole entry, looked up): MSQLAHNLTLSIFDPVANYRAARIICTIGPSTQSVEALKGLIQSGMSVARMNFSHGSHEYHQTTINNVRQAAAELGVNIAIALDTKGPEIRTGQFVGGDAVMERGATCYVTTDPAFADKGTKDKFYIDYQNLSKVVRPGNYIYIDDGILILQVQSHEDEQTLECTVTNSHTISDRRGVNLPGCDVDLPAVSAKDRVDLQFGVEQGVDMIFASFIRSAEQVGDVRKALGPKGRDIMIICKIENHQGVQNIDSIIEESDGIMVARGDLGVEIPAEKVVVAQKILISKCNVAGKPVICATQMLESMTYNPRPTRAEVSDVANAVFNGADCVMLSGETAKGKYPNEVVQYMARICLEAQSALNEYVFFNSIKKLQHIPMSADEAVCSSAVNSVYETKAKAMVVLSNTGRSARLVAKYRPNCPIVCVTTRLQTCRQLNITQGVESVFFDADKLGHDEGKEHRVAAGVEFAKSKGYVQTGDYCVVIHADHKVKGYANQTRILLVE
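qHTS format; LmPK 0.1 nM; substrates PEP 0.5 mM and ADP 0.1 mM. One-hour room-temperature incubation, then coupled luciferase luminescence; 0.5 nM enzyme wells mark activation.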
Pf growth 48h = inhibits P. falciparum growth in the first generation, 48 h; Potency, µM (titrated, usually from 28.7 µM), usual class: inhibitors; 5.9% of 310,000 active; P. falciparum luciferase growth in erythrocytes, 48 h
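Erythrocytes infected with P. falciparum carrying an integrated firefly luciferase reporter (2% hematocrit, 0.1% parasitemia final) were exposed to compounds in RPMI 1640 with 0.5% Albumax at 37 C, 5% CO2. Growth inhibition was scored as reduced luminescence.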
Shiga inhibitor = blocks Shiga toxin action in Vero cells. Vero cells, Shiga toxin protein synthesis inhibition reporter. inhibition, % at 38.7 µM. 9.2% of 290,000 active. AID 2315; in the data active = inhibition mostly above about 28%, no sharp cut-off; inactive = mostly below about 43%
Pf growth 96h = P. falciparum growth inhibition at 96 hour, primary screen for plastid delayed-death inhibitors | P. falciparum luciferase reporter growth, 96 h | Potency, µM (highest dose often 28.7 µM), most hits filed as inhibitors | 6.9% of 320,000 active
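P. falciparum expressing integrated firefly luciferase, in erythrocytes at 2% hematocrit, 0.05% parasitemia, incubated with compounds 96 h at 37 C, 5% CO2. Growth inhibition read as loss of luminescence; two-generation exposure targets delayed-death apicoplast inhibitors.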
Cycloheximide cs = affects cycloheximide protein synthesis inhibition readout, counter-screen | cell reporter, cycloheximide protein synthesis inhibition counterscreen | max response, % | 12% of 300,000 active; in the data active = max response mostly above about 13%, no sharp cut-off; inactive = mostly below about 14%; also: read at 38.3 µM for the half of the compounds with a filed dose
Numbers stand for hits; . = inactive; ? = inconclusive; / = no result given; [ ] = another dose, or the depositor's remark. Unless noted, calls follow the shape of the dose curve; as a rule, active = well fitted inhibition curve with a large enough effect; inconclusive = small, poorly fitted or top-dose-only effect, or another doubt; inactive = no such curve, though single readings can be large or run the other way.

SMILES | LmPK inh | Pf growth 48h | Shiga inhibitor | Pf growth 96h | Cycloheximide cs
CC(C)(C)C(=O)OCOP(=O)(OCOC(=O)C(C)(C)C)C(C)(Oc1ccc(O)cc1)P(=O)(OCOC(=O)C(C)(C)C)OCOC(=O)C(C)(C)C | / | / | . | / | .
Cc1ccc(Cn2c(O)c(N=O)c3ccccc32)cc1 | . | ? | . | ? | .
CCN(CC)CCNC(=O)c1ccc(NC(=O)C2CCN(c3ncnc4sc(C)c(C)c34)CC2)cc1 | . | ? | . | ? | .
CCOC(=O)c1c(N=CN(C)C)c2cc([N+](=O)[O-])cnc2n1C | . | . | . | . | .
Cc1cccc(S(=O)Cc2ccc(C(=O)NC3CCN(Cc4ccccc4)CC3)o2)c1 (configuration not stated) | . | . | . | ? | .
CCO[C@H]1OC(C(=O)N2CCOCC2)=C[C@@H](c2ccc(Br)cc2)[C@@H]1CCCO | . | ? | . | ? | .
Cc1cc(C(=O)Nc2ccc3ccccc3c2)oc1C | . | . | 127 | . | 30
CCn1c(COc2ccccc2)nnc1SCC(=O)NC1CCCCC1 | . | 2.9µM | . | . | .
O=C(NC1CCCCC1)c1cc2nc(-c3ccco3)cc(C(F)(F)F)n2n1 | . | . | . | . | .
Cc1ccc(CCNC(=O)c2coc3nc4ccccc4nc23)cc1 | . | . | . | 2.62µM | .
CC(=O)Cn1ncc(N2CCOCC2)c(Cl)c1=O | . | . | . | . | .
O=[N+]([O-])c1cccc(/C=N/NC2=NCCCCC2)c1 | . | ? | 62.0 | ? | 35.7
Cc1nc(C#N)c(N/N=C/c2c(F)cccc2Cl)o1 | . | . | . | . | 28.1
COc1ccc(C(=O)c2c(C(F)(F)F)oc3c2C(=O)c2ccccc2C3=O)cc1 | . | 0.1µM | . | / | .
COc1cc(C(CC(=O)N2CCOCC2)c2c(OC)cc(OC)c3c(-c4ccccc4)cc(=O)oc23)cc(OC)c1OC (configuration not stated) | / | / | . | / | .
Cc1cccc(Nc2nc(NCCCN3CCOCC3)nc(N)c2[N+](=O)[O-])c1 | . | 15µM | . | ? | .
CC(=O)c1c(C)[nH]c(C(=O)NCCc2ccccc2)c1C | . | . | 104.2 | . | 36.4
CC(=O)Nc1ccc(C(=O)N/N=C/c2ccccc2OCc2ccccc2)cc1 | . | . | . | . | .
Cn1c(SCC(=O)c2ccc3c(c2)OCCO3)nnc1C(F)(F)F | . | . | . | . | 21.6
CC(=O)c1c(O)ccc2c(-c3ccccc3)cc(=O)oc12 | . | . | . | . | .
O=C(Nc1ccncc1)c1ccc(Cl)cc1 | . | ? | . | ? | .
CC(=O)Nc1ccc(S(=O)(=O)NCCC(=O)N2CCC(Cc3ccccc3)CC2)cc1 | / | ? | / | 5.2µM | /
CC(=O)N/C(=N\c1nc(C)cc(C)n1)Nc1ccc(Cl)cc1Cl | . | . | . | ? | .
O=C(Cc1ccc(Cl)cc1)Nc1ccc2oc(-c3ccncc3)nc2c1 | . | . | . | . | .
CCOC(=O)C(=O)Nc1cc(C)nn1-c1nc2ccccc2[nH]1 | . | . | . | . | .
SMILES | LmPK inh | Pf growth 48h | Shiga inhibitor | Pf growth 96h | Cycloheximide cs
CCCN(CCC)c1nc2ccccc2n2c(C)nnc12 | . | . | . | .[5.75 µM] | .
O=C(CN(C(=O)Cn1nnc(-c2cccs2)n1)c1cnc2ccccc2c1)NCC1CCCO1 (configuration not stated) | . | ? | . | 15µM | .
Cc1ccc2[nH]c(=O)c(CN(Cc3ccc4c(c3)OCO4)Cc3nnnn3C3CCCC3)cc2c1 | . | 10.4µM | . | . | .
Cc1ccc(NC(=O)CSc2ncccn2)c([N+](=O)[O-])c1 | . | . | 82 | . | 28
COC(=O)c1ccc(NC2=C(Cl)C(=O)OC2OC(=O)c2ccccc2)cc1 (configuration not stated) | . | . | . | .[1.15 µM] | 42
COc1ccc(Cc2nc3ccc(C(=O)N(C)CCn4ccnc4)cc3o2)cc1OC | . | . | 62.7 | ? | 76.9
Cc1ccc(Sc2ncccc2COC(=O)NC(C)C)cc1 | . | . | 117.6 | . | 36.6
CN1CCC(=O)N(CCSc2ccccc2)CC1 | . | . | 48.7 | . | 42.7
Cc1c(C(=O)OC(C)C)sc(NC(=O)C2CCCO2)c1C(=O)OC(C)C (configuration not stated) | . | / | . | 9.3µM | .
CN(C(=O)COC(=O)c1cccc(S(=O)(=O)N(C)c2ccccc2)c1)C1CCCCC1 | / | . | / | . | /
Cn1cc(C=C2C(=O)Nc3cccnc32)c2ccccc21 | / | / | 32 | / | 30
CCSc1cc(N2CCOCC2)nc(-c2ccccc2)n1 | . | ? | . | ? | .
CCn1c(-c2ccc3ncccc3c2)n[nH]c1=S | ? | . | . | . | .
CC(C)Cn1c(N)c(C(=O)COC(=O)/C=C/c2ccccc2)c(=O)n(C)c1=O | / | ? | / | 10µM | /
Cc1ccc(OC(=O)C2CSC3(C)CCC(=O)N23)c(Br)c1 (configuration not stated) | / | . | / | 5.9µM | /
CC(=O)N1CCc2c(sc(NC(=O)CS(=O)(=O)c3ccc(F)cc3)c2C#N)C1 | / | . | / | ? | /
COC(=O)COc1ccc(C)cc1-n1nc2ccccc2n1 | . | . | . | . | .
Cc1nnsc1-c1nc2ccccc2[nH]1 | . | . | . | ? | .
Cc1cc(N2CCOCC2)nc(-c2ccccc2O)n1 | . | . | . | 2.33µM | .
O=C1NN(c2ccc(Br)cc2)C(=O)/C1=C\c1ccc(O)cc1O | . | . | / | . | .
Cc1cccn2c(CN(C)C3CCOC3)c(C(=O)N3CCCCC3)nc12 (configuration not stated) | . | . | . | ? | .
Cc1c(O)c(=O)c2ccccc2n1C | . | . | . | . | .
Cn1c(CC(=O)Nc2ccccc2F)nnc1SCC(=O)N1CCOCC1 | . | . | . | . | 30
CCC(CC)CN1C(N(C)C)=NC[C@@H]1CC(C)C | / | ? | / | 8.3µM | /
O=C(CSc1nnc(-c2cccnc2)n1CCc1ccccc1)N1CCCCC1 | . | . | . | ? | .
SMILES | LmPK inh | Pf growth 48h | Shiga inhibitor | Pf growth 96h | Cycloheximide cs
Cc1ccc(NC(=O)Cn2cc(C(=O)C3CC3)c3ccccc32)c(C)c1 | . | . | 36 | . | 33
O=S(=O)(Nc1ccccc1)c1ccc(-c2csnn2)cc1 | . | . | . | . | .
COc1ccc(NC(=O)c2ccccc2Oc2ccccc2)c(OC)c1 | . | . | . | . | .
CC(C)NC(=S)N/N=C/C1=CCC2CC1C2(C)C (configuration not stated) | . | 13.1µM | . | ? | .
COc1ccc(C(=O)NC(=S)Nc2ccc3[nH]c(=O)[nH]c3c2)cc1 | . | . | . | . | .
Cc1ccc(OCC(=O)O/N=C(\N)Cc2ccc([N+](=O)[O-])cc2)cc1C | . | ? | . | . | .
